Screening results as filed in PubChem BioAssay.
The sample as a whole holds a higher share of hits than the screen did.
FECH block – inhibitors of human ferrochelatase; purified FECH, Ni-mesoporphyrin absorbance 550 nm; P22830; hit rate 3.3% among 20,000; calls only at 10 µM (by protocol);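 active means enzyme reaction rate more than 3 SD below the solvent-only control wells on the same plate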;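 further: lower slope than DMSO wells means FECH inhibition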
Target sequence (P22830 whole entry, looked up): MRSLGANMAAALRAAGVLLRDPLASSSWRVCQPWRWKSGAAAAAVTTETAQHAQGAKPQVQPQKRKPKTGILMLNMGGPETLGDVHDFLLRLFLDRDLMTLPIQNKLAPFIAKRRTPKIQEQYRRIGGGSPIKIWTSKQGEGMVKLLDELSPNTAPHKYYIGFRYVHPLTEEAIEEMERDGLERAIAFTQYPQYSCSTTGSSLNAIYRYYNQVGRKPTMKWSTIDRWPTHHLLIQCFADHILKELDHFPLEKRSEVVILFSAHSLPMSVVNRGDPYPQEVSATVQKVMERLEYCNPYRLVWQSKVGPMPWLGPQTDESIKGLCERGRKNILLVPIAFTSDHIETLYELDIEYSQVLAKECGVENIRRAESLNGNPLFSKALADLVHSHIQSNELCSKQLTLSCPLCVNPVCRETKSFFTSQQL
* = called active by the depositor; i = inactive; + = active, no number.

SMILES	FECH block
CNc1ncccc1C(=O)N(CC#Cc1ccccc1)C1CCCC1	i
CCN1C(SCC(=O)NCc2ccc(C)cc2)=NS(=O)(=O)c2ccccc21	+
Cc1ccc(C(=O)N(Cc2nc3nc(C)cc(C)n3n2)c2ccc(F)cc2)cc1	i
CCc1c(C)nc2ncnn2c1Sc1ccc(NC(=O)c2ccc(OC)cc2)cc1	i
COc1ccc(OC)c(S(=O)(=O)NCCn2c(-c3ccccc3)nc3cccnc32)c1	i
Cc1nc2nc(-c3ccccc3)nn2c(Sc2ccccc2NC(=O)COc2ccc(Cl)cc2)c1C	+
Cn1nnc2cc(C(=O)N3CCCC4(C=Cc5ccccc5O4)CC3)ccc21 (centres undefined)	i
CCOC(=O)CCc1c(C)nc2nc(CNc3cccc(Cl)c3)[nH]n2c1=O	+
NS(=O)(=O)c1ccc(NS(=O)(=O)c2ccc3c(c2)NC(=O)CC(=O)N3)cc1	i
COc1ccc(Nc2nc(N3CCN(C)CC3)nc3c2cnn3-c2ccccc2)cc1	i
CCc1nn(C)c(Cl)c1CN1CCCn2nc(C(=O)OC)cc2C1	i
COCC1(C(=O)NC23C[C@H]4C[C@@H](C2)CC(n2nnc(C)n2)(C4)C3)CCC1	i
CCN(CCc1nc2ccc(C)cc2[nH]1)C(=O)c1ccc2ncccc2c1	i
COc1cccc(-c2cc(N3CCN(S(=O)(=O)c4ccc(F)cc4)CC3)ncn2)c1	i
O=C(NCCN1CCCCCC1)c1cccn1-c1nnc(N2CCCCC2)s1	i
CCOc1ccc(NC(=O)CN2CCN(Cc3cccc(C)c3)S2(=O)=O)cc1	i
Cc1ccc(-c2nc3cccnc3n2CCNS(=O)(=O)c2c(C)cc(C)cc2C)cc1	i
Cn1c(=O)oc2ccc(C(=O)N3Cc4cnc(C(C)(C)C)nc4C3)cc21	i
CCCc1c(C)nc2ncnn2c1Sc1ccccc1NC(=O)c1ccc(C)cc1	i
Cc1nc2cccnc2n1C1CCN(C(=O)Nc2ccc(F)c(Cl)c2)CC1	i
CC1CSc2ccc(S(=O)(=O)CCC(=O)Nc3ccc(S(N)(=O)=O)cc3)cc2NC1=O (centres undefined)	i
O=C(c1ccco1)N1CCOc2c(O)cc(-c3nc4ccccc4s3)cc2C1	i
COc1ccc(CN2CCCN(CC(=O)Nc3ccc(OC)cc3)S2(=O)=O)cc1	i
COc1ccc(Nc2nc(N3CCCCC3)nc3c2cnn3-c2ccccc2)cc1	i
O=C(NCC1CCCCC1)N1CCC(n2cc(-c3ccsc3)nn2)CC1	i
SMILES	FECH block
Cc1cc(C)n2nc(CN(c3ccc(Cl)cc3)S(=O)(=O)c3ccccc3)nc2n1	+
CN1CCn2nc(C(=O)NCCn3nc(-c4ccccc4)ccc3=O)cc2C1	i
CC(C)CN(CC(C)C)c1ncc(NS(=O)(=O)c2ccccc2)cc1C(=O)O	i
Cc1ccc(CN2CCN(CC(=O)Nc3ccc(C)cc3)S2(=O)=O)cc1	i
Cc1cc(N2CCCC2)nc(-n2cnc(SCCOc3ccccc3)n2)n1	i
CCOc1ccccc1-c1nc(-c2ccc3c(c2)Sc2ccccc2C(=O)N3C)no1	i
CCC(=O)Nc1ccccc1-c1nnc(SCC(=O)Nc2cc(C)cc(C)c2)[nH]c1=O	+
CN(C)C(=O)c1ccc(-c2ccc(COCCN)cc2)cc1	+
O=C(c1ccc2oc(=O)n(Cc3ccccc3)c2c1)N1CCN(Cc2ccccc2)CC1	+
CN1CCCC(CCNC(=O)CCN2CCCCO2)C1 (centres undefined)	i
O=C(CCN1CCCCO1)NCC1(N2CCOCC2)CCCCC1	i
Cc1ccc(NC(=O)CN2CCN(Cc3ccccc3)S2(=O)=O)cc1C	i
COc1ccccc1C(=O)N(Cc1nc2nc(C)cc(C)n2n1)c1ccc(C)cc1	i
COc1cccc(C2CCCN2S(=O)(=O)c2cn(C)c(C)n2)c1 (centres undefined)	i
COc1ccc(NC(=O)CSc2cc(N3CCCCC3)ncn2)cc1OC	i
CCc1ccc2c(c1)-c1ccccc1S(=O)(=O)N2CC(=O)N1CCN(c2ccccc2)CC1	i
C/C=C/Cc1nnc(C(=O)N2CCCC(CO)(CC(C)C)C2)o1 (centres undefined)	i
Cn1cc(NC(=O)CN2CCC(N3CCCC(C(=O)NC4CC4)C3)CC2)cn1 (centres undefined)	i
Cc1ccc(C(=O)Nc2cc(C)nn2-c2ncnc3c2cnn3-c2cccc(Cl)c2)cc1	i
Cc1ccc(NC(=O)CNc2nccc(-c3ccc(C)nc3C)n2)c(F)c1	i
Cc1c(Cl)cccc1NC(=O)CN1CCCN(Cc2ccccc2Cl)S1(=O)=O	+
CCn1c(=O)n(Cc2cccc(OC)c2)c(=O)c2cnc(-c3ccc(Cl)cc3)nc21	i
O=C(NCCCN1CCN(c2ccc(F)cc2)CC1)C1CCCN1c1nnc(N2CCCC2=O)s1 (centres undefined)	+
O=c1c2c(nc3nc(CNc4cccc(Cl)c4)[nH]n13)CCC2	+
Cc1cc(NCc2cn[nH]c2-c2cccs2)nc(-c2cccnc2)n1	i
SMILES	FECH block
CCCc1nc2nc[nH]n2c(=O)c1NC(=O)Nc1ccc(Br)cc1	i
CCc1c(C)nc2ncnn2c1Sc1ccc(NS(=O)(=O)c2cc(Cl)ccc2OC)cc1	+
CCCNC(=O)Cn1c(=O)n(Cc2ccc(C(=O)NC(C)C)cc2)c(=O)c2cc(OC)c(OC)cc21	i
COC(=O)c1ccc(NC(=O)CN2CCCN(Cc3ccccc3)S2(=O)=O)cc1	i
Cc1ccc(NCc2cc(=O)n3[nH]c(NCc4ccccc4)nc3n2)cc1Cl	i
CCCc1cc(Sc2ccc(NC(=O)c3ccccc3Cl)cc2)n2ncnc2n1	i
CCOCCCNC(=O)Cn1c(=O)c2cnc(-c3ccccc3)nc2n(C)c1=O	i
COc1ccc(CNc2nc3nc(CN4CCc5ccccc5C4)cc(=O)n3[nH]2)cc1	+
CCCCOC(=O)c1ccc(NC(=O)CN2c3ccc(F)cc3-c3ccccc3S2(=O)=O)cc1	+
COc1ccc(NC(=O)N2CCN(c3cc(-c4ccccc4C)ncn3)CC2)cc1OC	i
CCCc1cc(=O)[nH]c(SCc2nc(-c3ccc(C)cc3)oc2C)n1	i
Cc1c(C(=O)N2Cc3cnc(C(C)(C)C)nc3C2)sc2ccccc12	i
CCC(=O)Nc1ccc(S(=O)(=O)NCc2nc3cccnc3n2C2CCCC2)cc1	i
COc1ccc(-c2nc(-c3ccc4c(c3)Sc3ccccc3C(=O)N4C)no2)cc1	i
Cc1ccc(-c2ccc(C(=O)NCCCc3ccccn3)cn2)c(-n2cccn2)c1	i
CCOc1ccc(S(=O)(=O)NCCn2c(-c3ccc(F)cc3)nc3cccnc32)cc1	i
Cc1ccc(S(=O)(=O)NCCn2c(C(F)(F)F)nc3cccnc32)c(C)c1	+
CCc1c(C)nc2ncnn2c1Sc1ccccc1NC(=O)c1cccc(C)c1	i
Clc1ccc(Nc2nc(NCCN3CCOCC3)nc3c2cnn3-c2ccccc2)cc1	i
CC(CCN1CCCN(C(=O)C2CCC2)CC1)c1ccccc1 (centres undefined)	i
CCc1oc2ccccc2c1-c1nccn1CCN(C)C	i
Cc1cc(C)n(C2CCN(C(=O)c3cccc(-n4cccn4)c3)C2)n1 (centres undefined)	i
Cc1ccc(C2=CC(c3ccc(C)cc3)n3nc(NC(=O)c4cccc(Cl)c4)nc3N2)cc1 (centres undefined)	+
Cc1cc(C)c2ncn(CCC(C)O)c(=O)c2c1 (centres undefined)	i
Cc1noc(C(C)N(C)Cc2cccc(C(=O)Nc3ncc(C)s3)c2)n1 (centres undefined)	i
CN1CCN(c2ccccc2NC(=O)C2CCN(c3ncnc4c3nc3n4CCCCC3)CC2)CC1	i
O=C(NC1CCCCC1)c1nc[nH]c1C(=O)NCc1ccccn1	+
